{"source": "PubChem BioAssay AID778", "about": "(Sanford-Burnham Center for Chemical Genomics, 2007)", "note": "Screen size: about 96,000 compounds; about 20,000 (21%) were called active. A selection follows. Values without a mark were called inactive.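 How the source made its calls: active means CYP2C19 inhibition above a set limit at 5 µM in the primary screen (cut at about 50% in these data); inactive means the rest.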", "data": [{"molecular_target": "Cytochrome P450 2C19 (Homo sapiens) (UniProt P33261)", "sequence (P33261 whole entry, looked up)": "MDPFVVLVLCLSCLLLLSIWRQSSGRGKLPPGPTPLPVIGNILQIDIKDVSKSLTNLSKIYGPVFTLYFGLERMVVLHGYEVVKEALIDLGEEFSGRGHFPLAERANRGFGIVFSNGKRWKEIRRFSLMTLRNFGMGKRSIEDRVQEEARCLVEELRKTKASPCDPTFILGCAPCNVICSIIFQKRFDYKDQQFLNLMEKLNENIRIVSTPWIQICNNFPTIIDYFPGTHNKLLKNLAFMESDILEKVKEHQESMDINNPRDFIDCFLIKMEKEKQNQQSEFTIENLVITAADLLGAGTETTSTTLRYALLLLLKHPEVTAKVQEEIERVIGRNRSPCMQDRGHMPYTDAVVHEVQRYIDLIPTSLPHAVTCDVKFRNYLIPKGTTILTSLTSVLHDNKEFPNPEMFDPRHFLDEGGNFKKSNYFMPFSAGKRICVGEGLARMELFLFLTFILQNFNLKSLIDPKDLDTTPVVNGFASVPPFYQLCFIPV", "assay": "blockers of cytochrome P450 2C19 activity – biochemical, luminescence, ADME assay, primary screen (AID 778);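 further: plate controls were negative control wells for no effect and 2.5 mM tranylcypromine positive control for full effect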", "details": "CYP2C19 Supersomes, luciferin-H EGE luminescence, 30 min; at 5 µM; active compounds read high", "values": [{"smiles": "CCOCCCNC(=O)C(NC(=O)CNC(=O)c1ccccc1)c1ccc(C)cc1", "note": "(configuration not stated)", "inhibition": "-8.2%"}, {"smiles": "C/C(=C\\C(=O)c1ccccc1)Nc1cccc(O)c1", "inhibition": "10.3%"}, {"smiles": "Cc1cc(O)ccc1-c1cnc2ccccc2n1", "inhibition": "60.7% (active)"}, {"smiles": "O=C(Nc1cc2c3c(c1)C1CCCC1CN3CC1CCCC21)c1ccc([N+](=O)[O-])cc1", "note": "(configuration not stated)", "inhibition": "28.2%"}, {"smiles": "CCCc1nc2sc3c(c2c(=O)n1NC(=O)CCCl)CCCC3", "inhibition": "88.5% (active)"}, {"smiles": "Cc1ccc(N2C(=O)c3ccccc3C2(O)c2ncc[nH]2)cc1", "note": "(configuration not stated)", "inhibition": "5.2%"}, {"smiles": "COc1ccc(CCN2C(=O)c3[nH]nc(-c4ccccc4O)c3C2c2ccc(C)cc2)cc1OC", "note": "(configuration not stated)", "inhibition": "21.1%"}, {"smiles": "CCOC(=O)C1CCCN(C(=O)c2cncc(Br)c2)C1", "note": "(configuration not stated)", "inhibition": "82.7% (active)"}, {"smiles": "O=C(CCS(=O)(=O)Cc1ccccc1F)NCCCN1CCCCC1", "inhibition": "22.6%"}, {"smiles": "CCOc1cc(S(=O)(=O)NCc2ccc3c(c2)OCO3)ccc1F", "inhibition": "91.8% (active)"}, {"smiles": "CCCCn1c(SCC(=O)NCCc2ccc(OC)c(OC)c2)nc2c1c(=O)n(C)c(=O)n2C", "inhibition": "-14.1%"}, {"smiles": "CSCCC(NS(=O)(=O)c1ccc2c(c1)oc(=O)n2C)C(=O)NC1CCCc2ccccc21", "note": "(configuration not stated)", "inhibition": "7.6%"}, {"smiles": "O=C(N/N=C/c1ccc(O)c(O)c1)C1c2ccccc2Oc2ccccc21", "inhibition": "-4.1%"}, {"smiles": "COC(=O)c1ccc(CSc2nncn2C)cc1", "inhibition": "39.9%"}, {"smiles": "COc1ccc(NC(=O)c2ccc(OC)cc2)cc1", "inhibition": "-5.6%"}, {"smiles": "CCOc1ccc2nc(N3CCCN(C(=O)Nc4ccccc4C)CC3)c(C#N)cc2c1", "inhibition": "89.4% (active)"}, {"smiles": "CCN(c1ccccc1)S(=O)(=O)c1ccc(C(=O)Nc2nccs2)cc1", "inhibition": "-4.3%"}, {"smiles": "CC(C)CNC(=O)C1CCCN(S(=O)(=O)c2ccc(-n3cnnn3)cc2)C1", "note": "(configuration not stated)", "inhibition": "-17.5%"}, {"smiles": "Nc1nonc1-c1nc2ccccc2n1CCC(=O)O", "inhibition": "-2.5%"}, {"smiles": "O=S(=O)(c1cccs1)N1CCc2ccccc2C1", "inhibition": "78% (active)"}, {"smiles": "O=C(Cc1c(O)c2ccccc2[nH]c1=O)NCc1ccccc1", "inhibition": "4.1%"}, {"smiles": "O=C(CNS(=O)(=O)c1ccc(Br)s1)NCc1ccc2c(c1)OCO2", "inhibition": "63.1% (active)"}, {"smiles": "COc1ccc(CCN(C)CCN2C(=O)c3ccccc3C2=O)cc1OC", "inhibition": "2.8%"}, {"smiles": "COc1ccc(CC(NC(C)=O)C(=O)NC2CCN(C(=O)Nc3ccc(C#N)cc3)CC2)cc1OC", "note": "(configuration not stated)", "inhibition": "32%"}, {"smiles": "Cc1cc(C)c2nc(NC(=O)c3ccc4c(c3)OCO4)sc2c1", "inhibition": "-1.4%"}, {"smiles": "Cc1cccc(N(CC(=O)Nc2ccc(-c3nc4ccc(C)cc4s3)cc2)S(C)(=O)=O)c1", "inhibition": "1.8%"}, {"smiles": "Cc1oc(CC(C)C)c(CN2CCCC2)c1C(=O)O", "inhibition": "-15.6%"}, {"smiles": "N#Cc1ccc(-c2ccc(F)cc2)nc1Sc1ccccc1", "inhibition": "3.5%"}, {"smiles": "CCC(Sc1nncn1C)C(=O)Nc1nnc(-c2ccc(Cl)cc2)s1", "note": "(configuration not stated)", "inhibition": "17.4%"}, {"smiles": "Oc1c(CN2CCN(c3ccc(F)cc3)CC2)cc(Cl)c2cccnc12", "inhibition": "18.8%"}, {"smiles": "COc1ccc(CCNC(=O)c2cc(-c3ccc4c(c3)OCO4)on2)cc1OC", "inhibition": "-2.7%"}, {"smiles": "COc1ccc(C(=O)Cn2nnc(-c3ccc(N4CCOCC4)cc3)n2)cc1OC", "inhibition": "-8.3%"}, {"smiles": "Cc1occc1C(=O)NNC(=S)NCC(C)C", "inhibition": "74.6% (active)"}, {"smiles": "S=c1[nH]nc(-c2ccco2)n1/N=C/c1ccc(Br)s1", "inhibition": "-11.6%"}, {"smiles": "O=S(=O)(NCc1ccccn1)c1ccc(F)cc1", "inhibition": "40.5%"}, {"smiles": "COc1ccc(CN2CN(C(C)C)CSC2=S)cc1", "inhibition": "8.5%"}, {"smiles": "Cc1ccn2cc(-c3nonc3C)cc2c1", "inhibition": "50.1% (active)"}, {"smiles": "CCCCNCc1ccc(SC)cc1", "inhibition": "69.4% (active)"}, {"smiles": "COc1ccc2oc(=O)c(C(=O)N3CCN(c4ccccc4F)CC3)cc2c1", "inhibition": "9.7%"}, {"smiles": "CCOC(=O)c1cc2n(c1N)-c1ccccc1C2=O", "inhibition": "26.7%"}, {"smiles": "CN1c2ccccc2-c2nc3ccccc3n2C1c1ccco1", "note": "(configuration not stated)", "inhibition": "14.2%"}, {"smiles": "Cc1cc(C(=O)COC(=O)CCCN2C(=O)c3ccccc3C2=O)c(C)n1C", "inhibition": "-0.8%"}, {"smiles": "O=C(c1ccc2c(c1)OCO2)N1CCNc2ccccc2C1", "inhibition": "16.6%"}, {"smiles": "COc1ccccc1-c1nc(C(F)(F)F)c(OC)o1", "inhibition": "-4.3%"}, {"smiles": "COc1ccc(C(=O)N(CCN2CCOCC2)CC(=O)NC2CCCC2)cc1OC", "inhibition": "-7.2%"}, {"smiles": "CCN1CCCC1Cn1cnc2c([nH]c3cc(OC)ccc32)c1=O", "note": "(configuration not stated)", "inhibition": "-3.7%"}, {"smiles": "CN(C)/C=C1/Nc2ccccc2C1=O", "inhibition": "14.3%"}, {"smiles": "CCOc1cc2[nH]c(=S)n(CCCN3CCCC3=O)c(=O)c2cc1OCC", "inhibition": "6.7%"}, {"smiles": "CCOC(=O)c1sc(=S)n(-c2cccc(OC)c2)c1N", "inhibition": "31.5%"}, {"smiles": "COc1ccc(CC(=O)c2ccc(O)cc2O)cc1OC", "inhibition": "88% (active)"}, {"smiles": "O=C(Cc1ccc(F)cc1)NC1CCCC1", "inhibition": "43.4%"}, {"smiles": "O=C(Cn1nnc2ccccc2c1=O)Nc1cc(C(F)(F)F)ccc1N1CCOCC1", "inhibition": "31%"}]}]}
